Assay results published in ChEMBL document CHEMBL1961873, “Compounds: GSK PKIS; Assays: Nanosyn kinase panel” (2012).

Experiments:
[1] = target: Sphingosine kinase 1 (Homo sapiens) (UniProt Q9NYA1); details: at 1 µM;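 note: mean SPHK1 inhibition value reported from the GSK PKIS kinase panel screen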
[2] = target: T1, Sphingosine kinase 2 (Homo sapiens) (UniProt Q9NRA0); details: at 0.1 µM
T1 sequence (whole entry): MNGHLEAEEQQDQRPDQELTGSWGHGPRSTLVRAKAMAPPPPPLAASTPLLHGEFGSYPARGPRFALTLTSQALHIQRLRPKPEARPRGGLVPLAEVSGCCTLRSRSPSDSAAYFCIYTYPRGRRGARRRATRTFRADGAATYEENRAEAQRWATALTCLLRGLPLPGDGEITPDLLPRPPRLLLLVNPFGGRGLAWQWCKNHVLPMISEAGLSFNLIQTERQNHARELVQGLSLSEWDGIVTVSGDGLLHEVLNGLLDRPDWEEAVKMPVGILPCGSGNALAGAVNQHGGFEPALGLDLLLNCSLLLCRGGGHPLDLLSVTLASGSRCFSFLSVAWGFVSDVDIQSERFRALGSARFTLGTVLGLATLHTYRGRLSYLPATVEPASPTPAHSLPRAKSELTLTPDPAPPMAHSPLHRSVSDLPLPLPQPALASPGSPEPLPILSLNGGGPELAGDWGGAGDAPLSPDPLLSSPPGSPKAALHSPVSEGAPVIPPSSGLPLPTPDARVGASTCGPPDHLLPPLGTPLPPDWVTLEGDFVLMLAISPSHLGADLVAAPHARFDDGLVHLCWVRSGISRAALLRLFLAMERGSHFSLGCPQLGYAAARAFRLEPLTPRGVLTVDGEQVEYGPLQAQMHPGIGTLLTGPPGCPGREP

[3] = target: T1, Sphingosine kinase 2 (Homo sapiens); details: at 1 µM
[4] = target: Casein kinase II subunit alpha (Homo sapiens) (UniProt P68400); details: at 0.1 µM
[5] = target: Casein kinase II subunit alpha (Homo sapiens) (UniProt P68400); details: at 1 µM
[6] = target: T2, Inhibitor of nuclear factor kappa-B kinase subunit alpha (Homo sapiens) (UniProt O15111); details: at 0.1 µM
T2 sequence (whole entry): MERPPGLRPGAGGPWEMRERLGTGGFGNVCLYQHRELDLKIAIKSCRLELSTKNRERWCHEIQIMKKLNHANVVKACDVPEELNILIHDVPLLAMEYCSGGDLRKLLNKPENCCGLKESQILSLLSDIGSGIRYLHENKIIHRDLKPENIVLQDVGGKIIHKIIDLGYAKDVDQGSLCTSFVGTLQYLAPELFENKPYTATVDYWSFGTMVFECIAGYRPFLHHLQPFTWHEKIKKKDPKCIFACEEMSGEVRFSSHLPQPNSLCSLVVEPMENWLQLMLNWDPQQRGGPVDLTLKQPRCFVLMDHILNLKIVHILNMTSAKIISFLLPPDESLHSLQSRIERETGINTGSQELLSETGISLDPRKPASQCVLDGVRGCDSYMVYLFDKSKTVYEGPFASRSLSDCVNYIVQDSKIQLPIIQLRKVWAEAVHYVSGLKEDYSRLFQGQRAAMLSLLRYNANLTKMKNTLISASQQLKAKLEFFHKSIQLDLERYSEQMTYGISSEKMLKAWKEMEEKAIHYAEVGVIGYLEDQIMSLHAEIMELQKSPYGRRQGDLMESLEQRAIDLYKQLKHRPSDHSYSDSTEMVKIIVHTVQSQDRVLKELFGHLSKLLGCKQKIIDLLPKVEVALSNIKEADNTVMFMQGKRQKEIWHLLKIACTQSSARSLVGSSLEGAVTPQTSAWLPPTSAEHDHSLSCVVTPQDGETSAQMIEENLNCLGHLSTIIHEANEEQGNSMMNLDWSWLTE

[7] = target: T2, Inhibitor of nuclear factor kappa-B kinase subunit alpha (Homo sapiens); details: at 1 µM
[8] = target: T3, Inhibitor of nuclear factor kappa-B kinase subunit beta (Homo sapiens) (UniProt O14920); details: at 0.1 µM
T3 sequence (whole entry): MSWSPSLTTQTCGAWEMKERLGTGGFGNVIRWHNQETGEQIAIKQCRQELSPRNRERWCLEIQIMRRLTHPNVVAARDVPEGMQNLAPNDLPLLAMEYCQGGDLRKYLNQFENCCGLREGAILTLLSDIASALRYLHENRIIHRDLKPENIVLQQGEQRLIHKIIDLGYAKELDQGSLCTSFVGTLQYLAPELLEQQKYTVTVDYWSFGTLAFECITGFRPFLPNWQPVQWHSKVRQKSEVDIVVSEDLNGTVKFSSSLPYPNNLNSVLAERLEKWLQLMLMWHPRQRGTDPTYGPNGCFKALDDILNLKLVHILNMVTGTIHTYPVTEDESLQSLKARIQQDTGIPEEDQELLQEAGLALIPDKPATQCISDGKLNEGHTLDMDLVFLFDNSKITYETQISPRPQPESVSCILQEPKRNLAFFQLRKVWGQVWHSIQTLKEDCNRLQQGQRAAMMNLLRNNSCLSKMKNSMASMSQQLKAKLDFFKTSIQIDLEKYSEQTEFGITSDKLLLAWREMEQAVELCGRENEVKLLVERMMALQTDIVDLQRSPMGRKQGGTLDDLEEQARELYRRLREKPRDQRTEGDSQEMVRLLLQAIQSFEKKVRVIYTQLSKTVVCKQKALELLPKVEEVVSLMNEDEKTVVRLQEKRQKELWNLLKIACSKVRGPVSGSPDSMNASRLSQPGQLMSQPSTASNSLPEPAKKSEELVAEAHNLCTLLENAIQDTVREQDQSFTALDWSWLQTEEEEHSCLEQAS

[9] = target: T3, Inhibitor of nuclear factor kappa-B kinase subunit beta (Homo sapiens); details: at 1 µM
[10] = target: T4, Inhibitor of nuclear factor kappa-B kinase subunit epsilon (Homo sapiens) (UniProt Q14164); details: at 0.1 µM
T4 sequence (whole entry): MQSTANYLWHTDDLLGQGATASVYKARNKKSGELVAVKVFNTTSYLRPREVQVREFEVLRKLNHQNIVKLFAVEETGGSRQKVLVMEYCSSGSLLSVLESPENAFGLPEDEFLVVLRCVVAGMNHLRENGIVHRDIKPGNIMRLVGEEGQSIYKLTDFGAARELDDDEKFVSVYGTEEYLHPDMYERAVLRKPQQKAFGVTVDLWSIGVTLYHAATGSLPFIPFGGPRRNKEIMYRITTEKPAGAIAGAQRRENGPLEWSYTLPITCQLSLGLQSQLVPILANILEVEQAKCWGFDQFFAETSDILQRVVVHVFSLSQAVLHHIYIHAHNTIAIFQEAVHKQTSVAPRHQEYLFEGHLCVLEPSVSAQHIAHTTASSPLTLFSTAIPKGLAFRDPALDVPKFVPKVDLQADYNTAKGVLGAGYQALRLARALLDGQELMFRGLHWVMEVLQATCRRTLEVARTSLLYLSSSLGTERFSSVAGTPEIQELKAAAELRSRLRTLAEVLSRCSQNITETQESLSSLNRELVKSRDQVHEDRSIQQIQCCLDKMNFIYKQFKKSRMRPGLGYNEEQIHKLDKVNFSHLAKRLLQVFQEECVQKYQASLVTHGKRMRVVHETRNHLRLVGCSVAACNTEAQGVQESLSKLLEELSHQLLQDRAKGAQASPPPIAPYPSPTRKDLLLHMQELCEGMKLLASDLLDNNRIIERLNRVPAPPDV

[11] = target: T4, Inhibitor of nuclear factor kappa-B kinase subunit epsilon (Homo sapiens); details: at 1 µM
[12] = target: T5, Serine/threonine-protein kinase Nek1 (Homo sapiens) (UniProt Q96PY6); details: at 0.1 µM
T5 sequence (whole entry): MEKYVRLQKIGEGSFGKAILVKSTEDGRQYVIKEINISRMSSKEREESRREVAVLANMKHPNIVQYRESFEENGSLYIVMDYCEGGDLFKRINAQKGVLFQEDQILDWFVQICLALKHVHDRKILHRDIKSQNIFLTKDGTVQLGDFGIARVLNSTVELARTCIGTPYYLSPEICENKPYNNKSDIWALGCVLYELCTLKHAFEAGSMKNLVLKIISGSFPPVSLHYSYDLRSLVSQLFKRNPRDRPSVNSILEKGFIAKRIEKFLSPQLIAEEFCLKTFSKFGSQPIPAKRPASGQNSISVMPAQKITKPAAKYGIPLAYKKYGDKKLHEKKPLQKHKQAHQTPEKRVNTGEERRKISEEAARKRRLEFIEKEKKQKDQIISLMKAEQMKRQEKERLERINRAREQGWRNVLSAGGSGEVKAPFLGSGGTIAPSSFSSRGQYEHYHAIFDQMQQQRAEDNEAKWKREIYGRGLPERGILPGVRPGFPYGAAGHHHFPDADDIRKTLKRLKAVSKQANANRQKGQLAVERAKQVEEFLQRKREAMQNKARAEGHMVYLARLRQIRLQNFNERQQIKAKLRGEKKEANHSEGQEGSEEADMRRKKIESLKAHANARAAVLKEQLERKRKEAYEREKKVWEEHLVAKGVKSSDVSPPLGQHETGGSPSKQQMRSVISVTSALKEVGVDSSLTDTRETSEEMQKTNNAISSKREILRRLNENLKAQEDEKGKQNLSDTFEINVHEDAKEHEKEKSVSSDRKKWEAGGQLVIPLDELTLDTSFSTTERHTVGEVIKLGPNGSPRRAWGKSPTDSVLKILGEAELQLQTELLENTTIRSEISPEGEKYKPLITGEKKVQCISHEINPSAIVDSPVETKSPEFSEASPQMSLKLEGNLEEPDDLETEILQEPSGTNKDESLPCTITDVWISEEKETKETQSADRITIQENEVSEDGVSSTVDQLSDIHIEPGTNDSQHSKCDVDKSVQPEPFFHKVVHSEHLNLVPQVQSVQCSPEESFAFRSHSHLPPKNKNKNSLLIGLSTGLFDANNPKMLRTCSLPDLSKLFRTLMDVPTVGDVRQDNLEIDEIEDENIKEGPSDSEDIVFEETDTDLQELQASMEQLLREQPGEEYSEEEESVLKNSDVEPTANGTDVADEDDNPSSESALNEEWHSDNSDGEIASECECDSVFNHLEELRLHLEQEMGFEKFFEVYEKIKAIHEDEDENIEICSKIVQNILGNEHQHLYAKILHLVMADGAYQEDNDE

[13] = target: T5, Serine/threonine-protein kinase Nek1 (Homo sapiens); details: at 1 µM
[14] = target: T6, Serine/threonine-protein kinase Nek2 (Homo sapiens) (UniProt P51955); details: at 0.1 µM
T6 sequence (whole entry): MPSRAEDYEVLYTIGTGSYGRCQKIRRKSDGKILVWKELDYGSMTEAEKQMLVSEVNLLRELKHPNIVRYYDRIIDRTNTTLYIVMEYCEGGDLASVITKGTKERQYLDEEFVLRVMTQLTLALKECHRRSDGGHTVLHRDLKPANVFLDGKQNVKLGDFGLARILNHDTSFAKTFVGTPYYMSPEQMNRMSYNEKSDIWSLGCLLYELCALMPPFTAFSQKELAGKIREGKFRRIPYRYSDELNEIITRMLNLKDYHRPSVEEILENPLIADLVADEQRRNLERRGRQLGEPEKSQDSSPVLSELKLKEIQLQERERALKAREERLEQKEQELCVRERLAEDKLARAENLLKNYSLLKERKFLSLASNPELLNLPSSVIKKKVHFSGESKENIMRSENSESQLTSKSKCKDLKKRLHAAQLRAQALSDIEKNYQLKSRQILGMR

[15] = target: T6, Serine/threonine-protein kinase Nek2 (Homo sapiens); details: at 1 µM
[16] = target: Serine/threonine-protein kinase Nek6 (Homo sapiens) (UniProt Q9HC98); details: at 0.1 µM
[17] = target: Serine/threonine-protein kinase Nek6 (Homo sapiens) (UniProt Q9HC98); details: at 1 µM
[18] = target: Serine/threonine-protein kinase Nek7 (Homo sapiens) (UniProt Q8TDX7); details: at 0.1 µM
[19] = target: Serine/threonine-protein kinase Nek7 (Homo sapiens) (UniProt Q8TDX7); details: at 1 µM
[20] = target: T7, Serine/threonine-protein kinase Nek9 (Homo sapiens) (UniProt Q8TD19); details: at 0.1 µM;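 note: reported value is the mean percent inhibition of NEK9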
T7 sequence (whole entry): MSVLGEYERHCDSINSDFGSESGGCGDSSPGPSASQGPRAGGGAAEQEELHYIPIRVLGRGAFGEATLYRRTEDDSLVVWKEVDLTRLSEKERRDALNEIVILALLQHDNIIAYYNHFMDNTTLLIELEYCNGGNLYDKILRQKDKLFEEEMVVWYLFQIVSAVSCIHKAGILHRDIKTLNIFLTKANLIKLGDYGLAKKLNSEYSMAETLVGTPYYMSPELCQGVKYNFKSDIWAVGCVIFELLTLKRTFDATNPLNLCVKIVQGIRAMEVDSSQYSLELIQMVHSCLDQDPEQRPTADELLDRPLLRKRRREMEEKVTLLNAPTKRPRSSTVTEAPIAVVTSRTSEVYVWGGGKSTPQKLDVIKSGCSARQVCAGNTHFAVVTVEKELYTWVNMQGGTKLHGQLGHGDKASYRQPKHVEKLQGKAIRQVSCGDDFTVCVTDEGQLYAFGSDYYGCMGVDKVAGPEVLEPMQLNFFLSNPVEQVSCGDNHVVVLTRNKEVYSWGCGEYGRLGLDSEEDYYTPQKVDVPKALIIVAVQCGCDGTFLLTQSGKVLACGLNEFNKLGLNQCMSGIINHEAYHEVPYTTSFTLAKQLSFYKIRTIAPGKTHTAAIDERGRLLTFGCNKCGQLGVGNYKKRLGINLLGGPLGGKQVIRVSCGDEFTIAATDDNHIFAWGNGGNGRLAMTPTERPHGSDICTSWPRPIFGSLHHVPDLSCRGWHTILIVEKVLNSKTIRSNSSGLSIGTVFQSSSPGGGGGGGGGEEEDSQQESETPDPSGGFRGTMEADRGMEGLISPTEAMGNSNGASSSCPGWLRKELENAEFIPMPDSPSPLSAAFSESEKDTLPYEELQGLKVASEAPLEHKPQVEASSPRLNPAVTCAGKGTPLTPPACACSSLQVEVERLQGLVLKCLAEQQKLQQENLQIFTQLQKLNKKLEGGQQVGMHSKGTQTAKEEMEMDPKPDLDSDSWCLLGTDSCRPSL

Serine/threonine-protein kinase Nek7 (Homo sapiens), sequence (Q8TDX7 whole entry, looked up): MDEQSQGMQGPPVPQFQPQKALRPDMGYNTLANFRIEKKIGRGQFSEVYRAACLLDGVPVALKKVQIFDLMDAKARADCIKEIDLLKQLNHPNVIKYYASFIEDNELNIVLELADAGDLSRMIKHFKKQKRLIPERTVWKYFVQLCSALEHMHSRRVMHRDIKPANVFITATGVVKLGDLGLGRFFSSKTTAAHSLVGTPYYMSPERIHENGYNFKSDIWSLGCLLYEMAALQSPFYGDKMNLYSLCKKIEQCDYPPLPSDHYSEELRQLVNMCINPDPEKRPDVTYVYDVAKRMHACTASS
Serine/threonine-protein kinase Nek6 (Homo sapiens), sequence (Q9HC98 whole entry): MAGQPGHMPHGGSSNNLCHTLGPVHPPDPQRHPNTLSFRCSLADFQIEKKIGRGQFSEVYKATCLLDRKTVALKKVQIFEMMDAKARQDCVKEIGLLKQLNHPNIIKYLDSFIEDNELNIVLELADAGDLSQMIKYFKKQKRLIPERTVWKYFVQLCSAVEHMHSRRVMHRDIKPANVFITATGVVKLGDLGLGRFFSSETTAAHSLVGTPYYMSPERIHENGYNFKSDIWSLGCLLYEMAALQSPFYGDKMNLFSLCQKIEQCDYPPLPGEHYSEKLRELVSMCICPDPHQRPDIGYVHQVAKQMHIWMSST
Casein kinase II subunit alpha (Homo sapiens), sequence (P68400 whole entry, looked up): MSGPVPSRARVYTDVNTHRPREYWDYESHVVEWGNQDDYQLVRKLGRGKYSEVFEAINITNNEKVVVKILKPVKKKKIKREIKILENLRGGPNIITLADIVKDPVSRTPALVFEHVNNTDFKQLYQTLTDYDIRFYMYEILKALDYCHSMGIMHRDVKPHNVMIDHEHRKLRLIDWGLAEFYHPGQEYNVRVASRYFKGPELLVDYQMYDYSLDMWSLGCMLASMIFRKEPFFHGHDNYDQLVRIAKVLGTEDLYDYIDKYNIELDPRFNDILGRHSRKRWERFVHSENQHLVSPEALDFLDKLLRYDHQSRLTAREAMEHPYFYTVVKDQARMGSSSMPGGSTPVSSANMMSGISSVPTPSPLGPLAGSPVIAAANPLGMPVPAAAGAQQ
Sphingosine kinase 1 (Homo sapiens), sequence (Q9NYA1 whole entry): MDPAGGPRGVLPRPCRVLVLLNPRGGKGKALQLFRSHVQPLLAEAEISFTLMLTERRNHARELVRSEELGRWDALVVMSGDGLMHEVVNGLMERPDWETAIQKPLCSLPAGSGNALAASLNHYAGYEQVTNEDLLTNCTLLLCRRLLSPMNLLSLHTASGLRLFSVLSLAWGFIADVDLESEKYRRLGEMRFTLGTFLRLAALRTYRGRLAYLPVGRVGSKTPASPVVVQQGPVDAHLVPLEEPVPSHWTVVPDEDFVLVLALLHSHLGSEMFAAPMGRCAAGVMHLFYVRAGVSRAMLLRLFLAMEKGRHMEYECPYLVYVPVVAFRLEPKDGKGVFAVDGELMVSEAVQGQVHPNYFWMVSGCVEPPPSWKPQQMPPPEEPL

SMILES: Cc1nn(C)c2cc(N(C)c3ccnc(Nc4cccc(S(N)(=O)=O)c4)n3)ccc12
- inhibition [1]: 1.31%
- inhibition [2]: 0.44%
- inhibition [3]: 0.14%
- inhibition [4]: 2.59%
- inhibition [5]: 1.94%
- inhibition [6]: 2.21%
- inhibition [7]: 3.6%
- inhibition [8]: 4.27%
- inhibition [9]: 4.54%
- inhibition [10]: 4.1%
- inhibition [11]: 4.76%
- inhibition [12]: 2.28%
- inhibition [13]: 3.95%
- inhibition [14]: 3.82%
- inhibition [15]: 5.14%
- inhibition [16]: 0.43%
- inhibition [17]: 1.3%
- inhibition [18]: 5.76%
- inhibition [19]: 3.53%
- inhibition [20]: 8.48%
